Screening data deposited in PubChem BioAssay by National Center for Advancing Translational Sciences (NCATS).
IP6K1 inh – inhibitors of human IP6K1. Q92551. IP6K1 kinase, ADP-Glo luminescence, 2 h; stronger effect = lower value. activity change, % (series mostly up to about 58 µM). actives 0.81% (n = 140,000). AID 1645851; in the data active means activity change below about -25%
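ADP-Glo luminescence measures ADP made by human IP6K1 during a 2 h RT reaction with ATP/IP6 (mix at 1.3 mM/130 uM); top library doses 57.5 and 19.1 uM final.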
GPT2 inh – GPT2 alanine aminotransferase inhibition. Q8TD30. Recombinant GPT2, coupled pyruvate oxidase/HRP Amplex Red fluorescence. Potency, µM (titrated, usually from 57.7 µM), most hits filed as inhibitors. actives 0.25% (n = 100,000). AID 1671188; further: nearly all actives have a fitted effect of over 60% in size
Target sequence (Q8TD30 whole entry, looked up): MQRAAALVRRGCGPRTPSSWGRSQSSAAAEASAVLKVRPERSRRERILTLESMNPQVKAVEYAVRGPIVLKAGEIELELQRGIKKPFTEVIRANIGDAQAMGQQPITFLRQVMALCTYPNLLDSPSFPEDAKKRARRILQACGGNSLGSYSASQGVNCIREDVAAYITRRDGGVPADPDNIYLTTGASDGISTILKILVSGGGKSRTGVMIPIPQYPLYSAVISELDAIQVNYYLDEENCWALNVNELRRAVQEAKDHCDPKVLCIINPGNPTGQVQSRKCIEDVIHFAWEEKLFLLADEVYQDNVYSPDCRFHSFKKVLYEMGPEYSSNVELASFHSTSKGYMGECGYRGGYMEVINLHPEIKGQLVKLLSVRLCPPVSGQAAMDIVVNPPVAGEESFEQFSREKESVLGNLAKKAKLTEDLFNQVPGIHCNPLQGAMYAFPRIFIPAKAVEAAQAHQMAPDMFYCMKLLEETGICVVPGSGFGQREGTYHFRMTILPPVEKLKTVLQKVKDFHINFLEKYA
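Inhibition is scored from Amplex Red fluorescence generated when pyruvate oxidase and HRP act on pyruvate released by GPT2. Reactions contain 10ng/uL enzyme, 250uM a-KG and 2mM L-alanine and run 30 min at room temperature.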
SNCA viab count – cell viability loss counter-screen | Potency, µM (doses to about 57.1 µM), usual class: cytotoxic | actives 0.12% (n = 150,000) | HEK-293-SNCA-luc viability, GF-AFC fluorescence, 24 h; further: nearly all actives have a fitted effect of over 30% in size
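Cytotoxicity counterscreen: after 24 h compound treatment of genome-edited SNCA-luciferase HEK-293 cells, live-cell protease substrate GF-AFC read by fluorescence after 30 min; activity scaled between DMSO (0%) and medium-only (-100%), curves Hill-fitted.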
SNCA expr inhib – SNCA gene expression inhibition. HEK-293 SNCA-luciferase knock-in, luminescence, 24 h. Potency, µM (titrated, usually from 57.2 µM), hits mostly inhibitors. actives 0.17% (n = 140,000); further: nearly all actives have a fitted effect of over 45% in size
IP6K1 conf – confirmation of human IP6K1 inhibitors; shares compounds with IP6K1 inh; actives 13% (n = 1,200); Potency, µM (titrated, usually from 49 µM), most hits filed as inhibitors; AID 1645852; recombinant IP6K1 kinase, ADP-Glo luminescence, 2 h; further: nearly all actives have a fitted effect of over 65% in size
A number is an active result; 0 = inactive; ? = inconclusive; - = not tested or not shown; ! = a repeat was not active; [ ] = another dose, or the depositor's remark. A selection: hits, their analogues and other compounds. The true share with any hit is near 1.1%. Unless noted, the call rests on the fitted dose curve; in most records, active means well fitted curve in the direction sought with a large enough effect; inconclusive means small, poorly fitted or top-dose-only effect, or another doubt; inactive means no such curve, though single readings can be large; an effect the other way counts as inactive or inconclusive.

SMILES | IP6K1 inh | GPT2 inh | SNCA viab count | SNCA expr inhib | IP6K1 conf
CCCC(=O)c1cc(O)c(O)cc1O | -95.8 | ? | 0 | 0 | ?
CCCc1nnc(C[C@@H]2C[C@@H](C(C)C)[C@H](CNc3cccnc3)C=C2C)o1 | -25.5 | 10µM | 0 | 0 | 0
CC(C)Cc1nn2c(=O)cc(COC(=O)c3ccccc3NC(=O)c3ccccc3)nc2s1 | -27.6 | - | 0 | 0 | 0
Fc1ccc(-c2noc(-c3nnn4c3COC(c3ccc(F)cc3)C4)n2)cc1 (stereo unspecified) | 0 | 0 | 0 | 0 | -
Cc1cc(CNC(=O)Cc2nonc2C)c2[nH]c(-c3ccccc3)c(C)c2c1 | -28.6 | 0 | 0 | 0 | 0
COc1cccc(C2c3c(oc4ccc(C)cc4c3=O)C(=O)N2CCCN2CCOCC2)c1OC (stereo unspecified) | -25 | - | 0 | 0 | 0
CCNc1ncc2nc(-c3cc(F)cc(F)c3)c(=O)n(-c3ccccc3)c2n1 | - | - | 0 | 0 | -
CC(C)C(=O)Nc1cccc(C(=O)Nc2nnc(C(F)(F)F)s2)c1 | -28.9 | - | 0 | 0 | 0
CCc1ccc(CN2CCC(O)(Cc3cc(-c4cccc(OC)c4)no3)CC2)o1 | 0 | 0 | 0 | 0 | -
COc1cc(C2c3c(oc4cc(C)c(C)cc4c3=O)C(=O)N2CCCN2CCOCC2)ccc1O (stereo unspecified) | 0 | - | 0 | 0 | -
C=C1C(=O)OC2/C=C(\CO)CC/C=C(\C=O)CC(OC(=O)CC(C)C)C12 (stereo unspecified) | 0 | 0 | ? | - | -
CCc1cccc(NC(=O)C2CCN(S(=O)(=O)c3cccc(-c4noc(C)n4)c3)CC2)c1 | 0 | - | 0 | ? | -
CCCS(=O)(=O)NCCc1ncc(C)n1C(C)C | 0 | 0 | 0 | 0 | -
COc1ccc(-c2nnc(SCC(=O)N3CCC(C)CC3)o2)cc1 | 0 | - | 0 | 0 | -
Cc1cc(C(C)Nc2ccccc2C(=O)O)c2nc(N3CCOCC3)cc(=O)n2c1 (stereo unspecified) | 0 | 0 | 0 | - | 0
Fc1ccc(C2Cn3nnc(-c4nc(-c5ccc6c(c5)OCO6)no4)c3CO2)cc1 (stereo unspecified) | -27.8 | 0 | 0 | 0 | 0
CCOC(=O)[C@H]1C[C@]2(CCCCN(CCOC)C2=O)N(C(=O)Cc2cccs2)[C@H]1c1ccco1 | 0 | - | - | - | -
Cc1ccc(CN(Cc2ccco2)c2cnc(S(C)(=O)=O)nc2C(=O)Nc2ccc(Br)cc2)o1 | -27 | - | 0 | 0 | 0
O=c1cc(-c2ccc(O)c(O)c2)oc2cc(O)cc(O)c12 | - | 0 | 0 | 0 | -
O=C(O)c1ccc(Nc2ncc3c(n2)-c2ccc(Cl)cc2C(c2c(F)cccc2F)=NC3)cc1 | -49 | 0 | 0 | 0 | 10µM
O=C(C1CC1)N1CCC(Oc2ccccc2-c2nc(C3CC3)no2)C1 (stereo unspecified) | 0 | 0 | 0 | 0 | -
CCC(=O)N1CCc2cc(OC)c(OC)cc2C1COc1ccc2c(C)cc(=O)oc2c1 (stereo unspecified) | -30.9 | - | 0 | 0 | 0
Cc1ccc(S(=O)(=O)c2nc(-c3ccco3)oc2SCc2ccc(F)cc2)cc1 | -27.6 | - | 0 | 0 | 0
O=C1CO[C@H]2CN(c3ncccn3)C[C@H]2N1CC1CCCCC1 | -26.7 | 0 | 0 | 0 | 0
COc1cc2ncnc(Nc3cccc(O)c3)c2cc1OC | 0 | 0 | 0 | - | -
SMILES | IP6K1 inh | GPT2 inh | SNCA viab count | SNCA expr inhib | IP6K1 conf
O=c1c(O)c(-c2ccc(O)c(O)c2)oc2cc(O)cc(O)c12 | -54.9 | 13.7µM! | 0 | 0 | 0.461µM
N#Cc1cccc(NC(=O)c2cc3c(s2)-c2ccc(Cl)cc2SC3)c1 | -49.7 | - | 0 | 0 | 0
CN1CCC(Nc2nc(Nc3ccc(Oc4ccccc4)cc3)c3c(=O)[nH]cc(Br)c3n2)CC1 | -41.2 | 0 | ? | - | ?
CC1CCN(C(=O)CSc2nc(-c3ccccc3)no2)CC1 | -26.2 | - | 0 | 0 | ?
O=C(c1ccncc1)N1CCCN(c2ccnc3ccnn23)CC1 | 0 | 0 | 0 | 0 | -
CN(C)Cc1nnc(C2CC(NC(=O)c3ccccc3-c3ncn[nH]3)C2)n1C (stereo unspecified) | -28 | 0[11.5 µM] | 0 | 0 | 0
O=S(=O)(c1ccc(F)cc1)N1CCCC(Cc2noc(-c3cnccn3)n2)C1 (stereo unspecified) | 0 | 0 | 0 | 0 | -
Fc1cccc(Nc2ncc(-c3cncnc3)c3c2OCC3)c1 | 0 | 0 | 0 | 0 | -
CC1(Cc2ccc3c(c2)OCO3)CCCN(C(=O)c2ccc3n[nH]nc3c2)C1 (stereo unspecified) | 0 | 0 | 0 | 0 | -
Cc1ccc2oc(C(=O)Nc3sc4c(c3C(=O)NCc3ccco3)CCC4)cc(=O)c2c1 | 0 | - | 0 | 0 | -
COc1ccc(CNC(=O)C2=CC(c3ccc(OC)c(OC)c3)=NS(=O)(=O)N2C)cc1 | 0 | - | 0 | 0 | -
COc1cccc(CCC(=O)N2CC3CC(C2)[C@H]2CCCC(=O)N2C3)c1 (stereo partly specified) | 0 | 0 | 0 | 0 | -
Cc1oc2ncn(CC(C)C)c(=O)c2c1C(=O)NCCCN(Cc1ccccc1)C(C)C | -28.9 | - | 0 | 0 | 0
CN1CCOc2c(C(=O)NCc3cccnc3)cc(-c3ccccc3F)cc21 | -28.6 | 0 | ? | 0 | 0
COc1cc2c(cc1OC)C(COc1ccc3c(C)cc(=O)oc3c1)N(C(=O)CC(C)C)CC2 (stereo unspecified) | 0 | - | 0 | 0 | -
CCN1CCC(N2C[C@@H](CO)[C@H](c3nc(C)no3)C2)CC1 | 0 | 0 | 0 | 0 | -
Cc1cccc(C(=O)Nc2ccccc2C(=O)OCc2cc(=O)n3nc(C4CC4)sc3n2)c1 | 0 | - | 0 | 0 | -
Cn1cnnc1SCC(=O)Nc1cc(C(=O)O)cc(C(=O)O)c1 | -29.9 | - | 0 | ? | 0
CCc1oc2ccccc2c1C(=O)c1cc(I)c(O)c(I)c1 | -56.4 | 0 | 0 | 0 | 3.55µM
CN(C)c1ccc(/C=C2\C(=O)Nc3ccccc32)cc1 | - | ? | 0 | 0 | -
C[S+](=O)([O-])c1cccc(-c2cnc3[nH]cc(CC(N)=O)c3c2)c1 | 0 | 0 | 0 | 0 | -
Cc1ccc(NC(=O)N2CC(n3cc(C(=O)NCc4ccncc4)nn3)C2)cc1C | 0 | 0 | 0 | 0 | -
CC1=C(C(=O)Nc2ccc(C)cc2C)C(c2cccs2)n2nc(SCc3ccccc3Cl)nc2N1 (stereo unspecified) | -25.5 | - | 0 | 0 | 0
COCCNc1nc(NCc2cccc(Cl)c2)c2cnn(C)c2n1 | -39.1 | - | 0 | 0 | 0
CC(Oc1ccccc1)C(=O)Nc1ccccc1C(=O)OCc1cc(=O)n2nc(C3CC3)sc2n1 (stereo unspecified) | -27.4 | - | 0 | 0 | 0
CCc1ccc2occ(CC(=O)Nc3c(C(=O)c4ccc(C)cc4)oc4ccccc34)c2c1 | 0 | - | 0 | 0 | -
CCOc1ccccc1N1CC(c2nc3ccccc3n2CCOc2ccc(OC)cc2)CC1=O (stereo unspecified) | 0 | - | ? | ? | -
CCOC(=O)c1ccc(NC2SC(=O)N(Cc3cccc(C(=O)O)c3)C2=O)cc1 (stereo unspecified) | -45.8 | - | 0 | 0 | ?
Cc1ccc(C(=O)NC2(C(F)(F)F)C(=O)Nc3c2c(=O)[nH]c(=O)n3CCc2ccccc2)cc1 (stereo unspecified) | 0 | - | 0 | 0 | -
